Test results reported in PubChem BioAssay (EPA / NIEHS).
The source made the active and inactive calls. How the source made its calls: active means hit-call score of the fitted dose curve at least 0.9, where 1 is the maximum; inactive means score below 0.9.

Read-out: DNA damage-inducible transcript 3 (DDIT3), DDIT3 (gene 1649)
Test: LTEA_HepaRG_DDIT3: Life Technologies and Expression Analysis (LTEA) Assay for DNA damage-inducible transcript 3 (DDIT3) using HepaRG (AID 2283488)
Conditions: mRNA level, 48 h; actives raise or lower the signal
Description: LTEA_HepaRG is a cell based, multiplexed-readout assay that uses HepaRG, a human liver cell line, with measurements taken at 48 hours after chemical dosing on a 96-well plate.LTEA_HepaRG_DDIT3 is one of 102 assay component(s) measured in the LTEA HepaRG cell culture assay. It is a marker of Oxidative Stress.Data from the assay component LTEA_HepaRG_DDIT3 was analyzed into 1 endpoint. This assay endpoint, LTEA_HepaRG_DDIT3, was analyzed with bidirectional fitting relative to DMSO as the negative control and baseline of activity. Using a type of inducible reporter, measures of mRNA induction for gain or loss-of-signal activity can be used to understand regulation of transcription factor activity. To generalize the intended target to other relatable targets, this assay endpoint is annotated to the dna binding intended target family, where the subfamily is basic leucine zipper.
A total of 1060 chemcials from the ToxCast library were tested in eight-point concentration-response experiments. Cell culture and cytotoxicity assays were conducted at Thermo Fisher Scientific's Custom Services facility (Madison, WI). A single lot of human HepaRG cells (Thermo Fisher Scientific, Frederick, MD) was used for the cell culture experiments. 96-well format collagen type I coated plates of human HepaRG cells were prepared using established methods. Briefly, cryopreserved HepaRG cells were thawed, plated at a density of approximately 100,000 cells/well in HepaRG Thaw, Plate, and General Purpose media (HPRG770, Thermo Fisher Scientific), and incubated for 48 hours. 0.5% DMSO was selected as vehicle control to balance the requisite need of DMSO in HepaRG cultures to maintain differentiation (for example, baseline metabolism, proportions of hepatocytes vs. cholangiocytes), while enabling further hepatic receptor pathway activation (for example, PXR and CAR) in response to chemical exposure. 48 hours after plating, the culture medium was replaced with HepaRG Serum-Free Incudtion Media. Cells were exposed to each test chemical in duplicate and maintained in CO2 incubators for another 48 hours. Chemical plates were thawed to room temperature and 200x concentrations of treatment groups were prepared. 8-point conentration-reponse curves were made with the highest exposure at 100 uM, followed by half-log dilutions, all in 0.5% DMSO. Each test plate contained variouse controls, induction positive controls (1mM phenobarbital), cytotoxicity positive controls ([…] aflatoxin B1), vehicle controls (0.5% DMSO), and total lysis controls (0.5% DMSO). Cell morphology images were taken using an Essen IncuCyte FLR automated microscope, with six 96-well plates imaged in about 24 minutes. Images were captured and exported and JPEG files. Spent culture media was transfered to black-well plates for the LDH assay, and remaining media was sorted at -80 C for later use. Cells were treated with RLT buffer and frozen until shipped for gene expression analysis. Total RNA was isolated from the cell suspension in 75 uL of Buffer RLT (Qiagen, Germantown, MD 20874) by Quintiles/Expression Analysis (Durham, NC) using a custom isolation procedure. Total RNA from each plate well was transferred to a preamplification plate. Fluidigm's 96.96 Dynamic ArrayTM (Fluidigm, Amsterdam, the Netherlands) technology was used for gene expression analyses by quantitative reverse transcription polymerase chain reaction (qRT-PCR, performed by Quintiles/Expression Analysis, Durham, NC)89. Standard TaqManTM Assays (Applied Biosystems/ThermoFisher Scientific, Foster City, CA) were used to assess the expression of 93 genes selected based on their selectivity and sensitivity to important hepatic receptors known to be modulated by environmental chemicals; importance in human hepatocyte functionality; and hepatotoxicity. […]

Row | SMILES | outcome | AC50
1 | ClC(Cl)c1ccccc1 | inactive | –
2 | ClC(Cl)(Cl)c1ccccc1 | inactive | –
3 | COCCOCCO | inactive | –
4 | CCCCCCCc1ccc(O)cc1 | inactive | –
5 | CCC1(c2ccccc2)C(=O)N=C(O)NC1=O (stereo not given) | inactive | –
6 | ClC1=C(Cl)C2(Cl)C3C(Cl)C(Cl)CC3C1(Cl)C2(Cl)Cl (stereo not given) | – | 82.1 µM (active)
7 | OCC1CO1 (stereo not given) | inactive | –
8 | [N-]=[N+]=[N-] | – | 76.4 µM (active)
9 | CCN(CC)c1ccccc1 | inactive | –
10 | Nc1ccc(Cl)cc1 | inactive | –
11 | CCC(C)(C)c1ccc(O)cc1 | inactive | –
12 | CCCCN(CCCC)SN(C)C(=O)Oc1cccc2c1OC(C)(C)C2 | inactive | –
13 | CCOP(=S)(OCC)SCSCC | inactive | –
14 | O=[N+]([O-])c1ccccc1 | inactive | –
15 | Cc1ccc(O)cc1C | inactive | –
16 | O=[N+]([O-])c1ccc(Cl)c(Cl)c1 | inactive | –
17 | CCCCN(CCCC)N=O | inactive | –
18 | CCNc1nc(Cl)nc(NC(C)(C)C)n1 | inactive | –
19 | O=C(O)C(Cl)Cl | inactive | –
20 | Nc1cc2c3c(c1)C(c1ccccc1)=N[C@@H](NC(=O)c1cccnc1)C(=O)N3CC2 | inactive | –

Row | SMILES | outcome | AC50
21 | CCCN(CCC)c1c([N+](=O)[O-])cc(C(C)C)cc1[N+](=O)[O-] | inactive | –
22 | CCOC(=O)c1ccccc1C(=O)OCC | inactive | –
23 | CCCCc1ccccc1 | inactive | –
24 | c1ccc2c(c1)Nc1ccccc1S2 | inactive | –
25 | Cc1ccc(N)cc1N | inactive | –
26 | CSC(C)(C)C=NO | inactive | –
27 | c1nc[nH]n1 | inactive | –
28 | O=C(O)C1C(C(=O)O)C2(Cl)C(Cl)=C(Cl)C1(Cl)C2(Cl)Cl (stereo not given) | inactive | –
29 | c1cc2c3c(cccc3c1)CC2 | inactive | –
30 | CCOS(=O)(=O)OCC | inactive | –
31 | O=P(Oc1ccccc1)(Oc1ccccc1)Oc1ccccc1 | – | 75.4 µM (active)
32 | CCOc1ccc(C(C)(C)COCc2cccc(Oc3ccccc3)c2)cc1 | inactive | –
33 | CC(Cl)(Cl)C(=O)O | inactive | –
34 | CN(C)C(=O)Cl | inactive | –
35 | Cc1cccc(N)c1 | inactive | –
36 | c1ccc(OP(Oc2ccccc2)Oc2ccccc2)cc1 | inactive | –
37 | O=P1(N(CCCl)CCCl)NCCCO1 (stereo not given) | inactive | –
38 | CC(C)(C)c1ccc(O)cc1 | inactive | –
39 | CCOP(=S)(Oc1ccc([N+](=O)[O-])cc1)c1ccccc1 (stereo not given) | inactive | –
40 | Cc1ccc([N+](=O)[O-])cc1C | inactive | –
